# Results as given in ChEMBL document CHEMBL3988442, “University of Dundee, Small-Polar-MMV Screening Library” (2021).
# The whole screen tested about 48,000 compounds, of which about 13,000 (27%) showed an effect of 50% or more. The list shows a part of the results.
# Tested on: Wolbachia pipientis
# Experiment: Anti-Wolbachia Cell-Based Screen
# Format: functional
# Parameters: scale not given: in the data most compounds retested in dose-response had high values
# Settings: 5 µM
row,SMILES,Percent Effect [%]
1,CCCc1cc(NCCCC2CCOC2)n2nccc2n1 (centres undefined),-21.79
2,COc1cc(C)nc(N2CCN(C(=O)COCC(F)(F)F)CC2)n1,-18.67
3,CCn1nc(Br)nc1Sc1ccccc1NC(C)=O,119.4
4,O=C(O)C(F)(F)F.O=C1COC2(CCN(CC3CC3)CC2)CN1c1ccccc1,-2.17
5,Cc1nc(C)n(CC2CCCCN2CCCS(N)(=O)=O)n1 (centres undefined),-48.39
6,Cc1cc(C)n(CC2CCCN2C(=O)CCc2cscn2)n1 (centres undefined),-3.871
7,Fc1cccc(-c2nc(CN3CCOC(Cn4cncn4)C3)co2)c1 (centres undefined),-2.254
8,COc1ccc(F)cc1CSCC(=O)N(CCC#N)CCC#N,-2.312
9,CNC(=O)C1CCCN(C(=O)OC)C1 (centres undefined),-23.89
10,O=C(c1cccn1Cc1cccs1)N1CCSCC1,87.27
11,CC(C)c1nc2n(n1)CC(NCc1ncc(-c3ccccc3)o1)CC2 (centres undefined),-0.3467
12,Cc1cccc2[nH]c(C3CCN(C(=O)c4cccnn4)CC3)nc12,19.31
13,Cc1ncsc1CCN(C)C(=O)CN1CCCCCC1=O,-1.63
14,Cc1cccc(C2(C(=O)NCC(C)CN3CCCC3=O)CC2)c1 (centres undefined),-2.528
15,Cn1c(CS(=O)(=O)c2ccc(Cl)cc2)cc(=O)n(C)c1=O,2.461
16,CN(C)Cc1cc(-c2nccn2CCn2cccn2)ccc1O,-0.09991
17,COc1ccc(C(=O)N(C)Cc2nnc3ccccn23)cc1,104.5
18,Cc1ncccc1O[C@H]1CCN(C(=O)c2cccs2)CC[C@@H]1O,-0.5375
19,CN(C)c1nc2c(c(N3CCC4(CC3)CNC(=O)C4)n1)CCCC2,100.7
20,Cn1cnnc1Sc1ccc(NC(=O)C2CC2)cc1Cl,-0.08341
21,Cc1cccc(Cc2nc3c([nH]2)CCCNC3=O)c1,-1.705
22,CN(Cc1ccccc1-n1cccn1)c1nc(N)nc2c1CCNCC2,7.066

row,SMILES,Percent Effect [%]
1,CC(=O)N1CCCC(Cc2nccn2C)C1 (centres undefined),104.6
2,Cc1c(-c2nc(-c3cccc(CN4CCOCC4)c3)no2)cnn1C,-3.312
3,CCc1nc(CSc2nnc(N)n2C2CC2)no1,6.66
4,COc1cccc(F)c1C(=O)N1C[C@@H](CN(C)CCO)[C@@H](CO)C1,0.09463
5,CN(C)C(=O)CCc1cncc(C2CCCN2Cc2ccccn2)n1 (centres undefined),97.92
6,CNC(=O)c1cccnc1NCc1ccc(Cn2ccnc2)cc1,-15.36
7,CCc1[nH]c2c(CNC(=O)C3CCN(C)C3)cc(C)cc2c1C (centres undefined),-4.959
8,CCc1ccc(NC(=O)CCN2CC(n3nc(C)cc3C)C2)cc1,87.75
9,O=C(c1c[nH]c(=O)c(Cl)c1)N1CCc2ccccc2C1,10.27
10,Cc1ccc(CN2CC[C@@H](N(C)C(C)C)[C@@H]2Cc2ccccc2)o1,-15.45
11,COc1cc(-c2cc(=O)[nH]cn2)cc(OC)c1OC,108.3
12,N#Cc1ccc(CN2CCc3sccc3C2)c(F)c1,2.911
13,COCCNC(=O)NCCS(=O)(=O)N1CCN(c2cccc(C)c2)CC1,9.148
14,O=S(=O)(NCCCN1CC=CC1)c1cncc(Cl)c1,-17.29
15,CN(C)CCN1C(=O)CCC12CCCN(C(=O)c1ccncc1F)C2.O=C(O)C(F)(F)F (centres undefined),122.1
16,Cc1cc(C[C@@H]2COC[C@@H]2NC(=O)CCN2Cc3ccccc3C2)on1,-14.09
17,NC(=O)c1cn[nH]c1C1CCCN1C(=O)COc1ccccc1 (centres undefined),125.9
18,CC(=O)NCCNc1cc(C)nc2cc(C)nn12,-17.81
19,COc1ccc(C2CCCN2Cc2ccc(S(=O)(=O)N(C)C)o2)cc1 (centres undefined),151.6
20,O=S(=O)(Cc1ccccc1F)NC(CO)c1ccco1 (centres undefined),6.014
21,CC(NC(=O)NCCOc1ccc(F)c(F)c1)c1nncn1C (centres undefined),2.072
22,CC(C)c1ncc2c(n1)CN(Cc1nc(-c3cccnc3)no1)CC2,97.53

row,SMILES,Percent Effect [%]
1,Nc1nnc(CCCNc2ncnc3c2CCN(C(=O)C2CC2)C3)s1,2.255
2,COc1c(C2CCCN2C(=O)c2cc(C)on2)c(C)nn1C (centres undefined),99.28
3,COCCn1cnnc1Cn1ccnc1-c1ccsc1,-0.8108
4,COC(=O)[C@@H]1Cc2ncn(C(C)C)c2CN1S(=O)(=O)Cc1ccccc1,1.678
5,CS(=O)(=O)NC1CCN(Cc2coc(-c3ccccc3)n2)CC1,-0.3699
6,CSc1nccc(N2C[C@@H]3CC[C@H](C2)N(CC2CCC2)C3=O)n1,23.13
7,Cc1cccc(CN2C[C@H]3OC(=O)N(CCCN4CCOCC4)[C@H]3C2)n1,-5.32
8,CCCc1noc(CCC(=O)N2CCCCC2Cn2cc(C)cn2)n1 (centres undefined),117.6
9,Cc1ccccc1CN1CCN(C(=O)CN2CCOC2=O)CC1,-7.914
10,CN(C)C(=O)[C@@H]1C[C@@H]2CCN(Cc3ccc4c(c3)OCO4)C[C@@H]2O1.O=C(O)C(F)(F)F,-14.9
11,Cc1cc(C)cc(CN2CCN(C(=O)C3CCC3)[C@@H]3CS(=O)(=O)C[C@@H]32)c1,5.878
12,NC(=O)NC1CCN(Cc2ccc(Br)c(F)c2)CC1,-13.64
13,O=C(CN1CCOC(Cn2cccn2)C1)Nc1nncs1 (centres undefined),-3.509
14,C=C(C)CNC(=O)C1CCC(=O)N(C2CCCC2)C1 (centres undefined),15.65
15,N#CCCN(CC1CCCO1)C(=O)c1ccsc1 (centres undefined),115.2
16,Cc1nn(Cc2ccccc2)c(C)c1CNC1CCc2ncnn2C1 (centres undefined),117.1
17,COc1cc(OC)cc(C(=O)NCC(c2cccn2C)N2CCCC2)c1 (centres undefined),93.86
18,O=C(NCCc1ccc2c(c1)OCO2)C1CCCN(Cc2ccco2)C1 (centres undefined),-5.327
19,Cc1cnc(N2C[C@H]3CN(Cc4csc(C)n4)C(=O)[C@H]3C2)nc1.O=C(O)C(F)(F)F,-0.6865
20,CSc1ccc(C(=O)C2CCCN(C(=O)CCn3cncn3)C2)cc1 (centres undefined),108
